Tau fluor cs = Counterscreen qHTS for Inhibitors of Tau Fibril Formation, Fluorescence Polarization; tau K18 P301L Alexa594 fluorescence, heparin fibrillization; Potency, µM (top dose mostly 57.7 µM), without a hit: at the highest dose activity change, negative = decrease; 280,000 compounds, 0.93% hits; AID 1463, 2008; also: nearly all actives have a fitted effect of over 55% in size
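Human K18 P301L tau (15 uM unlabeled plus 0.24 uM Alexa 594-labeled, final) in 100 mM sodium acetate pH 7 was mixed with compound and 20 uM heparin and incubated 6 hr at 37 C.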
Luc counter = Counterscreen for Luciferase (Kinase-Glo TM) Inhibition. Kinase-Glo luciferase, ATP luminescence, 8 min. Potency, µM (highest dose often 38.3 µM), for inactives: top-dose activity change, negative = inhibition, most hits filed as inhibitors. 200,000 compounds, 0.28% hits; also: nearly all actives have a fitted effect of over 60% in size
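Substrate mix (final 50 mM imidazole pH 7.2, 50 mM KCl, 7 mM MgCl2, 10 uM ATP, 0.01% Tween 20, 0.05% BSA) plus pin-tool compound, then Kinase-Glo detection mix; 8 min ambient, luminescence read.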
NPSR antag = qHTS Assay for Antagonists of the Neuropeptide S Receptor: cAMP Signal Transduction | Q6W5P4 | CHO-NPSR cells, cAMP TR-FRET, antagonist mode | Potency, µM (titrated, usually from 38.3 µM), for the others: at the highest dose activity change, negative = inhibition, hits mostly inhibitors | 220,000 compounds, 1% hits | AID 1461, 2008; also: nearly all actives have a fitted effect of over 50% in size
Target sequence (Q6W5P4 whole entry, looked up): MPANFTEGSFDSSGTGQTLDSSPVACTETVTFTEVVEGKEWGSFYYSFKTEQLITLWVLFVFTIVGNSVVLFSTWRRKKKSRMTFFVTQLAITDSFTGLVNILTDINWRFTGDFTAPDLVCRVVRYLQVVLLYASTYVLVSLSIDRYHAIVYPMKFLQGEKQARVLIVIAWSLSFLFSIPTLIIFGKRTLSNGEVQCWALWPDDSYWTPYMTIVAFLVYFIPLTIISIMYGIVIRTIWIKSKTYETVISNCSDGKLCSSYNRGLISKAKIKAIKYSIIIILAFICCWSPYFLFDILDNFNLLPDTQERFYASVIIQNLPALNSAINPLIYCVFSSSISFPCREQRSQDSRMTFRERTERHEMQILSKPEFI
Tau FP inhib = qHTS for Inhibitors of Tau Fibril Formation, Fluorescence Polarization; K18 P301L tau heparin fibrillization, Alexa594 FP, 6 h; 280,000 compounds, 0.39% hits; Microtubule-associated protein tau (Homo sapiens), P10636; Potency, µM (top dose mostly 57.7 µM), without a hit: top-dose activity, negative = inhibition, hits mostly inhibitors; also: nearly all actives have a fitted effect of over 55% in size
Target sequence (P10636 561-689 P618L limits assumed): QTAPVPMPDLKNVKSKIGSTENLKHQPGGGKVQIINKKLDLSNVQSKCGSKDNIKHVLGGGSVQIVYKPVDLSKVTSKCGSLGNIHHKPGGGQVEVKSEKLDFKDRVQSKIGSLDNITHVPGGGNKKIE
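Human K18 P301L fragment (15 uM unlabeled plus 0.24 uM Alexa 594-labeled) in 100 mM sodium acetate pH 7 with compound, aggregation induced by 20 uM heparin for 6 hr at 37 C. ThT (30 uM) added for 1 hr, then Alexa 594 FP read.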
Tau fibril ThT = qHTS for Inhibitors of Tau Fibril Formation, Thioflavin T Binding; recombinant tau K18 P301L, heparin-induced fibrillization, ThT fluorescence; Potency, µM (series often up to 57.4 µM), for the others: at the top dose activity, negative = inhibition, hits mostly inhibitors; 270,000 compounds, 2.1% hits; AID 1460, 2008; also: nearly all actives have a fitted effect of over 55% in size
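Using a mix of unlabeled (15 uM) and Alexa 594-labeled (0.24 uM) tau K18 P301L, heparin-triggered fibrillization over 6 hr at 37 C was scored by ThT fluorescence.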
* marks the source's active call; other numbers are inactive results; ? = inconclusive; . = not tested or not shown; [ ] = dose if it differs, or a comment. Rows were chosen to be rich in hits. Some 3.3% of all compounds tested hit in one or more screens of this group. Calls follow the shape of the dose curve; as a rule, active = well fitted curve in the direction sought with a large enough effect; inconclusive = small, poorly fitted or top-dose-only effect, or another doubt; inactive = no such curve, though single readings can be large; an effect the other way counts as inactive or inconclusive. % is scaled to controls: 0 for no effect and ±100 for the full control effect; potency is read from the fitted curve at half-maximal effect.

SMILES	Tau fluor cs	Luc counter	NPSR antag	Tau FP inhib	Tau fibril ThT
Cc1c(CBr)[n+](=O)c2c(n1[O-])C(Br)CCC2Br (stereo not drawn)	-28%	.	17%	?	25µM*
N#CC(C#N)=C1C=CC=CN1/C(=C\c1ccco1)C(=O)c1ccc(-c2ccccc2)cc1	-29%	2%	-21%	?	16µM*
COc1ccc2c(c1)OC/C(=C/c1ccc(O)c(O)c1)C2=O	-21%	-2%	.	4%	?
O=S1(=O)c2ccccc2N=NN1Cc1ccc(Cl)c(Cl)c1	-20%	-5%	-5%[46.1 µM]	-9%	?
Cc1ccc(C2CCN(C(=O)Nc3ccc(Cl)c(Cl)c3)C2)cc1 (stereo not drawn)	-29%	.	.	?	?
CCOC(=O)c1cc2n(c1/N=C/N(C)C)-c1ccccc1C2=O	?	-3%	-5%[46.1 µM]	25µM*	25µM*
CN1C/C(=C\c2ccc(N3CCOCC3)cc2)C(=O)/C(=C/c2ccc(N3CCOCC3)cc2)C1	5%	4%	-51%	20%	0.63µM*
CCCn1c(=O)sc2cc(NC(=O)c3ccccc3OCC)ccc21	-15%	.	.	3%	-9%
CCOC(=O)C/C(C)=N\Nc1nc(-c2ccccc2)cs1	?	-1%	-10%	?	14µM*
O=C(Nc1ccc([N+](=O)[O-])cc1)Nc1ccc2c(c1)OCCO2	8.9µM*[quencher]	3%	6%	?	?
COc1cccc([C@@H]2Oc3ccc(Br)cc3C[C@H]2OC(=O)Nc2ccc(OC(F)F)cc2)c1	?	-1%	.	-9%	-18%
CC(C)c1nc(CN(C)C(=O)N[C@H](C(=O)N[C@@H](Cc2ccccc2)C[C@H](O)[C@H](Cc2ccccc2)NC(=O)OCc2cncs2)C(C)C)cs1	-4%	2%[39.9 µM]	13µM*	8%	?
CCOC(=O)c1sc(N/N=C/c2cccc(C)c2)nc1C	8.9µM*[quencher]	0%	-18%[46.1 µM]	?	?
Cc1c(N=C2C=CC(=O)c3ccccc32)c(=O)n(-c2ccccc2)n1C	4.5µM*[quencher]	-26%	10µM*	7.9µM*	2.2µM*
COc1ccc(C(=O)Nc2ccc3nc4c(c(Nc5ccccc5OC)c3c2)CCCC4)c(OC)c1	?	.	.	-7%	18µM*
CCOC(=O)c1sc(=NC(=O)c2ccc(Cl)s2)n(C)c1C	-1%	-2%	-52%	2%	-5%
Nc1[nH]n2c(=O)c3c(nc2c1N=Nc1ccccc1)CCCC3	?	-2%	?	1%	4.5µM*
COc1ccc(CCNC(=O)CCS(=O)(=O)c2cc3c(cc2Cl)NC(=O)CO3)cc1OC	-1%	.	.	-1%	-1%
Cc1ccc(NC(=O)C(OC(=O)c2ccc(NC(N)=O)cc2)c2ccccc2)cc1Cl (stereo not drawn)	?	0%	?	13µM*	?
COC(=O)c1ccc2c(c1)C(C)(C)C(/C=C/c1ccccc1O)=[N+]2C	25µM*[fluorescent]	4.5µM*	-11%[46.1 µM]	?	10µM*
COc1cc(C)cc(OC)c1/C=C\C(=O)O	.	-3%[7.66 µM]	.	.	.
O=C(CNS(=O)(=O)c1ccccc1)OCC(=O)c1ccc([N+](=O)[O-])cc1	-19%	4%	10%	?	25µM*
COc1cccc([C@H]2Oc3ccc(OC)cc3/C(=N\O[C@@H](C)c3cn([C@H](CO)Cc4ccccc4)nn3)[C@@H]2O)c1	-10%[11.6 µM]	.	.	-1%[11.6 µM]	-6%[11.5 µM]
CN(C)c1ccc(/C=C(\C#N)c2ccccn2)cc1	1%	7.9µM*	4%	0%	4%
NS(=O)(=O)c1ccc(Sc2nc3ccccc3s2)c([N+](=O)[O-])c1	?	.	-34%	4%	.
SMILES	Tau fluor cs	Luc counter	NPSR antag	Tau FP inhib	Tau fibril ThT
CCOC(=O)c1c(NC(C)=O)sc2c1CCCNC2=O	1%	.	-13%[46.1 µM]	-1%	6%
O=C(CNc1cccc2ccccc12)c1ccc([N+](=O)[O-])cc1	?	1%	-10%[46.1 µM]	?	14µM*
CC1(C)OCC(CSC2=C(SCC3COC(C)(C)O3)C(=O)c3ncccc3C2=O)O1 (stereo not drawn)	?	-8%	.	1.8µM*	1µM*
CCOC(=O)N1CCN(Cc2nc3cc(NC(=O)c4ccc([N+](=O)[O-])cc4)ccc3n2C(C)C)CC1	?	.	.	16%	?
C#CC(=O)N(c1ccc(OC)c(OC)c1)C(C(=O)NC1CCCC1)c1cccs1 (stereo not drawn)	-10%	2%	13µM*	-7%	?
Cn1nnnc1SCCCNCc1cc(Cl)ccc1OCc1ccccc1	-7%	.	.	-4%	-1%
Cc1nnc2c(N3CCN(c4ccccc4F)CC3)nc3ccccc3n12	-23%	.	.	?	0%
Cc1nc2nc(NC(=O)c3ccc(C(C)(C)C)cc3)[nH]n2c(=O)c1C	0%	.	.	3%	-6%
COc1ccc2[nH]c(C)c(CCNc3ccc(C(F)(F)F)cc3[N+](=O)[O-])c2c1	11µM*[quencher]	-1%	-53%	?	?
O=C(Nc1ccccn1)c1onc2c1CCCC2	7%	13µM*	7%	11%	2%
O=[N+]([O-])c1cc2oc3c(c2c(C=NCc2ccncc2)c1O)CCCC3	?	-1%	-49%	?	10µM*
O=C(/C=C/c1cccs1)Nc1ccc(N2CCOCC2)c(S(=O)(=O)Nc2ccccc2Cl)c1	?	2%	-22%	?	-5%
C=CCSc1nc2sc3c(c2c(=O)n1CC)CCc1ccccc1-3	-16%	-8%	-29%[46.1 µM]	16µM*	11µM*
CN(C)c1ccc(/C=C2/C=C(c3ccc4c(c3)CCCC4)OC2=O)cc1	?	.	-4%	?	3.2µM*
CC(=O)[C@@H]1[C@H]2[C@H](C(=O)[C@H]3OC[C@@H]2O3)[C@H]2C=Cc3ccccc3N21	?	?	.	?	16µM*
CCOC(=O)N1CCN(C(=O)c2c(N)no[n+]2[O-])CC1	-11%	0%	5%	?	25µM*
COc1cc(/C=C2\SC(=O)NC2=O)ccc1Oc1ccc([N+](=O)[O-])cc1[N+](=O)[O-]	?	3%	10µM*	-10%	14µM*
CCn1cnc2cc(NCc3ccc(C)cc3)ccc21	-24%	-1%	-6%[46.1 µM]	-5%	?
[O-][n+]1onc2c1CCC(=N/O)/C2=N\Nc1ccccc1	?	.	?	?	14µM*
